# Records with an inconclusive call do not appear. Calls of active or inactive are those of the source. Calls come from the whole dose curve; as a rule, active = well fitted cell-killing curve with a large enough effect in the repeat runs; inconclusive = weak or mixed curves, or effect the other way; inactive = flat fitted curve, though single readings scatter.
# Test: qHTS RealTime-Glo MT Cell Viability Assay in HepG2 cells - 40 hour (AID 1224870); note: nearly all actives have a fitted effect of over 50% in size
# Conditions: RealTime-Glo luminescence; series mostly up to 76.8 µM
# From the text: National Center for Advancing Translational Sciences [NCATS]
# NIH Chemical Genomics Center [NCGC]
# U.S. Environmental Protection Agency [EPA]
# National Institutes of Environmental Health Sciences [NIEHS]
# National Toxicology Program [NTP]
# U.S. Food and Drug Administration [FDA]
# Measure of cell viability is critical in the cell-base assay. Analysis of cell viability is necessary for the characterization of cell responses to cytotoxic drugs and environmental stress. A RealTime-Glo MT Cell Viability Assay to monitor cell viability in real time of continues cell culture during 40 hours of compound treatment was used to screen Tox21 10K library compounds in HepG2 cells. The RealTime-Glo MT Cell Viability Assay is a nonlytic, homogeneous, bioluminescent method to measure cell viability in real time using a simple, plate-based method. The assay involves adding NanoLuc luciferase and a cell-permeant prosubstrate to cells in culture. Viable cells reduce the proprietary prosubstrate to generate a substrate for NanoLuc luciferase. This substrate diffuses from cells into the surrounding culture medium, where it is rapidly used by the NanoLuc Enzyme to produce a luminescent signal. The signal correlates with the number of viable cells, making the assay well suited for cytotoxicity studies.
# Tox21 Assay Protocol Summary:
# The mixture of HepG2 cell suspension and reagents were dispensed at 600cells/6 ul/well in 1536-well tissue culture treated black solid bottom plates using a Multidrop dispenser. After the assay plates were incubated at a 37 C/5% CO2 incubator for 5 hours, 23 nL of compounds dissolved in DMSO, positive and negative controls was transferred to the assay plate by a pintool work station. The plates were incubated at 37 C for 40 hours. The luminescence intensity were measured at 0h, 8h, 16h, 24h, 32h and 40h time points using ViewLux plate reader during compound treatment.
row,SMILES,outcome
1,CC(C)CC(C)O (stereo not given),inactive
2,Cc1ccc(C(C)C)c(O)c1,inactive
3,CCCCCCO,inactive
4,CC(C)(C)c1cc(Cc2cc(C(C)(C)C)c(O)c(C(C)(C)C)c2)cc(C(C)(C)C)c1O,inactive
5,C=CC(=O)OCCC(=O)O,inactive
6,O=c1[nH]cnc2[nH]ncc12,inactive
7,CC1(C)NC(=O)NC1=O,inactive
8,O=C(O)c1ccc(S(=O)(=O)N(Cl)Cl)cc1,inactive
9,COc1ccc(C)cc1N,inactive
10,CC(C)c1cccc(C(C)C)c1,inactive
11,C=CC[N+](C)(C)CC=C,inactive
12,CC(=O)Oc1ccc(C)cc1,inactive
13,COCCOC(=O)c1ccccc1C(=O)OCCOC,inactive
14,CCNc1ccccc1,inactive
15,CCCCCCCCCCO,inactive
16,CC(=O)c1ccc(O)cc1,inactive
17,CC(C)OC(=O)COc1ccc(Cl)cc1Cl,inactive
18,CC(=O)OC1CC(C)OC(C)O1 (stereo not given),inactive
19,CCNc1cccc(C)c1,inactive
20,COC(=O)CCCC(=O)OC,inactive

row,SMILES,outcome
1,Brc1ccc(Br)c(Br)c1,inactive
2,COc1ccccc1OCC(O)CO (stereo not given),inactive
3,CCOCC(=O)O,inactive
4,CCCCCC(=O)O,inactive
5,CC(CCl)OP(=O)(OC(C)CCl)OC(C)CCl (stereo not given),inactive
6,O=C1C(c2[nH]c3ccccc3c2O)=Nc2ccccc21,inactive
7,O=S(=O)(O)c1ccccc1,inactive
8,CC(=O)CC(C)(C)O,inactive
9,CN1C(=O)CC[C@H]1c1cccnc1,inactive
10,CC(=O)OCc1ccco1,inactive
11,CCCCCCCO,inactive
12,O=C(OCC1CCC2OC2C1)C1CCC2OC2C1 (stereo not given),inactive
13,C=CCc1ccc(OC)c(OC)c1,inactive
14,CCCCCCCC=O,inactive
15,COC(=O)c1cccnc1,inactive
16,CNC(=S)N(C)C,inactive
17,CCO[Si](CCCN)(OCC)OCC,inactive
18,C=C(C)[C@H]1CC=C(C)C(=O)C1,inactive
19,c1ccc(Oc2ccccc2)cc1,inactive
20,CN/C(=C\[N+](=O)[O-])NCCSCc1csc(CN(C)C)n1,inactive
